# Screens (PubChem BioAssay)
# DAGLB inh – blocks human DAGLB lipase activity; Q8NCG7; AID 504411; HEK293T DAGLB membrane lysate, EnzChek fluorogenic substrate; 0.059% of 340,000 active; inhibition, % at 5.17 µM; in the data active means inhibition above about 34%;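 further: 0% = enzyme with vehicle and 100% = wells lacking enzyme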
# Target sequence (Q8NCG7 whole entry, looked up): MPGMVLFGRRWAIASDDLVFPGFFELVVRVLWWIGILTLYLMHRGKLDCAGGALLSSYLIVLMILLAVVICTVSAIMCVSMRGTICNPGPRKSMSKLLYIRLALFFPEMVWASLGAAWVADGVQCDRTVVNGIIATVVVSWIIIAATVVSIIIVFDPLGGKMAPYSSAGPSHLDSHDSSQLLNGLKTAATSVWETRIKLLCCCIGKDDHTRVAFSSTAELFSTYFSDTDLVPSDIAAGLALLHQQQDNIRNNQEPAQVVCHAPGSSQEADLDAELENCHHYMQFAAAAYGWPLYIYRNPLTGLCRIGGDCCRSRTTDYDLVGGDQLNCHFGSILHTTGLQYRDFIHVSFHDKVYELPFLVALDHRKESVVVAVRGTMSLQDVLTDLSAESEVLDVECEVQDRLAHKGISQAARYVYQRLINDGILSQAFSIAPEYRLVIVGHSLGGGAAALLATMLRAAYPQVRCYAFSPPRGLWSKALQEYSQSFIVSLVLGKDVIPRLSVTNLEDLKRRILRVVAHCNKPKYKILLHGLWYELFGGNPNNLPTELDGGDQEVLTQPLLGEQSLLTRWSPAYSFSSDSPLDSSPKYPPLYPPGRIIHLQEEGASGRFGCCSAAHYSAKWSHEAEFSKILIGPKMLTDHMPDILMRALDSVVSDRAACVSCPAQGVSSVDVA
# rCAG RNA binder – binds r(CAG) RNA repeats | r(CAG) RNA repeat, TO-PRO-1 dye displacement fluorescence | inhibition, % at 3 µM | 1.3% of 370,000 active;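 active means inhibition above the plate cutoff, the mean of all test compounds on that plate plus 3 SD, cut at about 35% in these data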;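 further: 0% = DMSO alone and 100% = 100 µM mitoxantrone as full dye displacement; higher means more dye released from RNA so lower well fluorescence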
# Pemphigus Ab inh – inhibitors of pemphigus antibody binding to human desmoglein-3 | P32926 | DSG3-coupled beads, scFv-anti-DSG3-GFP binding, flow cytometry; hits give low values | binding (percent of control), % at 10 µM | 0.48% of 310,000 active;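 active means binding more than 3 SD below its plate's average and above zero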;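 further: hits lower antibody fragment binding to DSG3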
# bovine MsrA act – activators of bovine methionine sulfoxide reductase A. AID 602163. activation, % at 10.6 µM. 0.3% of 360,000 active. purified bovine MsrA, absorbance read-out; in the data active means activation above about 7.5%;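 further: 0% = vehicle and 100% = reference activator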
# MsrA inh – bovine MsrA inhibition; AID 651718; inhibition, % at 15.5 µM; purified bovine MsrA, absorbance read-out; 0.75% of 360,000 active; in the data active means inhibition above about 4.5%;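 further: 0% = vehicle wells with enzyme and 100% = reference inhibitor wells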
# NadD block – NadD (S. aureus) enzyme inhibition; purified NadD enzyme, colorimetric absorbance read-out; inhibition, % at 20 µM; 0.78% of 360,000 active; AID 602399; in the data active means inhibition above about 26%
# An asterisk follows results filed as active; nt = no result given; ! = repeats disagree. Compounds with a hit are over-represented: about 3.2% of the library has one in this group of screens.
SMILES,DAGLB inh,rCAG RNA binder,Pemphigus Ab inh,bovine MsrA act,MsrA inh,NadD block
COc1ccc(OC)c(NC(=O)c2nc(-c3ccccc3)oc2C)c1,-5.7,-1.0,82.7*,0.5,-0.1,4.1
COC(=O)c1ccc(-c2sc3nc(N4CCOCC4)c4c(c3c2N)CC(C)(C)OC4)o1,2.3,11.5,38.1*,-11.4,0.3,-2.5
COC(=O)[C@]12CCCCC=C1N(Cc1ccc3c(c1)OCO3)C(=O)[C@H](CC(=O)NCc1ccc(OC)c(OC)c1)C2,nt,2.5,nt,nt,-1.4,nt
COc1cccc(/C=N/NC(=O)c2nc(-c3ccccc3)cc(-c3ccccc3)n2)c1O,8.8,5.2,95.9,-5.1,0.8,29.2*
CCCCC[C@H](C)N1C[C@H](COCc2ccccc2)Oc2cc(N3CCC[C@@H]3COC)ccc2S1(=O)=O,nt,6.1,nt,-0.5,-1.3,-4.5
Cc1cccc2cc(COC(=O)C3CCCCC3)c(=O)[nH]c12,-1.5,0.9,-4.6*,0.3,-0.5,-2.1
Clc1cccc(CN2CCN(c3ncc(Cc4ccccc4)cn3)CC2)c1Cl,nt,2.5,nt,nt,-0.6,nt
Cc1ccc2c(C)nc(/N=C(\N)NC(=O)N3c4ccccc4Sc4ccccc43)nc2c1,-1.6,7.2,93.2,-10.1,-1.2,26.4
COc1ccc(/C=C2\Oc3cc(OCC(=O)N4CCC(C(=O)O)CC4)ccc3C2=O)c(OC)c1,-0.9,nt,97.1,-2.0,nt,-1.1
C#CCNC(=O)C[C@H]1C[C@@]2(C(=O)OC)C(=C[C@H](C3CCCC3)O[C@@H]2C)N(Cc2ccc(Cl)cc2Cl)C1=O,nt,8.9,nt,nt,nt,nt
N#Cc1ccc2c(=O)n(-c3ccccc3)sc2c1,3.2,1.2,67.9*,5.0,-0.7,8.8
COc1ccc(NC2=Nc3ccccc3N3C2=Nc2c(c(C)nn2-c2ccc(C)cc2)C3c2cccnc2)cc1 (stereo not drawn),1.5,4.8,83.2,0.5,0.2,17.1
O=C(NCCCn1ccnc1)c1sc2cc([N+](=O)[O-])ccc2c1Cl,4.1,4.5,105.3,-2.0,1.5,8.5
O=C(NCCO)c1ccc2nc(-c3ccco3)c(-c3ccco3)nc2c1,0.9,54.1*,73.5,-0.9,1.0,-0.6
O=C(O)c1ccccc1-c1ccc(/C=c2\sc3nc4cc(Br)cnc4n3c2=O)o1,-4.4,nt,43.4*,-7.8,nt,25.6
O=C(c1ccccc1[N+](=O)[O-])n1cnc2ccccc21,1.0,-3.1,86.9,-3.9,0.8,-0.3
COc1ccc(C2CC(=O)C=C3c4ccc(OC)cc4CCC32)cc1 (stereo not drawn),-7.7,3.6,84.0*,-4.8,1.6,-2.0
Cc1ccc(N2C(=O)C(c3c(C)[nH]n(-c4ccccc4)c3=O)(C(F)(F)F)C3=C2CC(C)(C)CC3=O)cc1 (stereo not drawn),3.2,7.0,108.7,-3.6,-0.7,9.9
COc1cc(C(=O)c2cc3c(cc2C)OCO3)cc(OC)c1OC,nt,0.2,nt,-12.3,-0.7,0.1
Cc1ccc(CNC(=O)c2ccc3c(=O)n(CC4CCCO4)c(=S)[nH]c3c2)cc1 (stereo not drawn),-0.5,0.2,97.1,-5.7,-0.9,-0.9
COc1cccc(C(c2nnnn2C(C)(C)C)N2CCN(C/C=C/c3ccccc3)CC2)c1OC (stereo not drawn),nt,2.1,nt,-2.0,0.2,-7.0
CC1(C(=O)NS(=O)(=O)c2ccccc2)CCN1C(=O)C1(c2ccc(Cl)cc2)CCC1 (stereo not drawn),nt,27.1,nt,-6.4,-0.5,-2.3
CC(=O)c1ccc(NC(=O)c2ccc(C)c(S(=O)(=O)N3CCOCC3)c2)cc1,-7.6,1.0,67.0*,-2.9,0.5,-4.9
Cc1onc(-c2c(F)cccc2Cl)c1C(=O)c1ccc(F)cc1,nt,-6.4,64.4*,-13.8,-1.5,1.1
CCCCOC(=O)CSc1nc(N)c(C#N)c(-c2ccc(OCC)cc2)c1C#N,1.3,-2.6,80.1*,-6.2,-0.7,-4.8
SMILES,DAGLB inh,rCAG RNA binder,Pemphigus Ab inh,bovine MsrA act,MsrA inh,NadD block
O=C(COC(=O)c1ccc(S(=O)(=O)N2CCCC2)cc1)NCc1ccc(Cl)cc1,-4.1,-3.7,70.6*,-14.1,-1.9,-4.5
COc1ccc(N2CCN(C(=O)c3cc(S(=O)(=O)N4CCCCCC4)ccc3OC)CC2)cc1,0.9,-5.1,107.8,-0.9,-1.9,5.0
O=S(=O)(Nc1cccc2[nH]ncc12)c1cccs1,-1.0,4.2,98.8,-7.6,1.6,-0.2
CC(C)Oc1ccc(C(=O)Nc2ccc(NC(=O)c3ccco3)c(Cl)c2)cc1,-3.0,5.2,54.1*,-0.2,0.9,-12.0
Cn1c2c(c(=O)n(C)c1=O)C(C(F)(F)F)(C(F)(F)F)N=C(c1ccc(Cl)cc1)N2,5.7,nt,98.2,-6.3,nt,4.3
CCN(CC)c1nc(C=Cc2ccc(N(C)C)cc2)c2nccnc2n1,-46.3,2.8,235.9,-3.8,1.4,-5.2
CC(C)c1cc(N=NC(N)=O)cc(C(C)C)c1O,1.9,1.7,100.3,-5.6,4.6*,-0.6
O=C(NC1CCCCC1)C(c1ccc(O)cc1)N(CC1CCCO1)C(=O)C1COc2ccccc2O1 (stereo not drawn),-1.0,-3.8,78.2*,7.0,3.0,2.8
O=S(=O)(Nc1nnc(-c2ccccc2)s1)c1ccc(Cl)cc1,11.8,73.6*,107.0,-2.4,1.2,-1.5
CN(C)c1ccc(/C=C2\SC(=O)N(CC(O)Cn3c4ccccc4c4ccccc43)C2=O)cc1 (stereo not drawn),-2.4,4.3,109.0,-2.2,-0.3,33.3*
COC(=O)CNc1nc(Cl)nc(Nc2ccc(Cl)cc2)n1,-0.7,1.4,75.5*,-6.3,-1.4,0.0
COC(=O)[C@H](Cc1ccccc1)N1Cc2ccccc2Oc2cc(Br)ccc2S1(=O)=O,nt,7.7,nt,nt,0.7,nt
Cc1[nH]n2c(=O)c3c(nc2c1-c1ccc(Cl)cc1)CCC3,2.4,nt,100.8,0.0,nt,5.8
Fc1ccc(NC(=S)N2CCN(c3cccc(C(F)(F)F)c3)CC2)cc1,-13.9,-0.3,nt,3.9,2.6,-4.6
CC1(C)OC(=O)C2=C(CC(CCc3ccccc3)OC2CCc2ccccc2)O1 (stereo not drawn),nt,2.4,nt,nt,-0.6,nt
CC(C)C[C@H]1CNC(=O)C(=O)N1CC1CCN(CCC(C)c2ccccc2)CC1 (stereo partly drawn),nt,-1.6,nt,3.8,-0.5,-7.1
CCOC(=O)Cc1csc(NC(=O)COc2ccccc2)n1,-0.7,2.3,65.3*,-2.0,1.0,-0.8
Cc1ccccc1NC(=S)c1ccc2ccccc2n1,-2.4,5.4,78.5*,-5.8,-0.5,-5.1
Cc1ccc(CN2CCN(C(=O)c3ccncc3)CC2)cc1,-1.2,-3.7,61.9*,-3.2,-0.8,4.5
C=C(C)C(=O)Nc1cccc(C2=NOC3(C2)C[C@@H](C(N)=O)N(C(=O)/C=C/C=C/C)C3)c1 (stereo partly drawn),1.8,5.0,89.7*,-3.0,-1.1,-1.9
CC(C)(CCc1ccccn1)C(=O)CCCc1ccccn1,-2.5,1.8,113.2,-3.2,-1.0,0.2
Oc1ccc(/C=N/N=C(c2ccccc2)c2ccccc2)c(O)c1O,12.2,30.0,52.2,-5.3,1.5,11.8
CCOc1ccc(S(=O)(=O)N2CCN(C(=O)c3ccccc3Cc3ccccc3)CC2)cc1,-3.2,-0.4,80.4*,-0.7,-0.5,1.9
Cc1nc(Nc2ccccc2)sc1C(=O)c1ccccc1,nt,8.0,80.2*,-1.8,2.1,-4.3
